# FMDV inh = High Throughput Screening for Foot and Mouth Disease Virus Antivirals; FMDV antiviral cell-based qHTS; Potency, µM (series often up to 57.9 µM), usual class: inhibitors; hit rate 1.2% among 410,000; AID 1159524, 2015; calls by dose curve; tested in HEK293T cells; note: read-out not given here; nearly all actives have a fitted effect of over 45% in size
# Giardia FBPA inh = qHTS Assay for Inhibitors of Fructose-1,6-bisphosphate Aldolase from Giardia Lamblia | A8B2U2 | purified Giardia FBPA | Potency, µM (titrated, usually from 59.6 µM), hits mostly inhibitors | hit rate 0.71% among 290,000 | AID 2451, 2010; note: nearly all actives have a fitted effect of over 55% in size
# Target sequence (A8B2U2 whole entry, looked up): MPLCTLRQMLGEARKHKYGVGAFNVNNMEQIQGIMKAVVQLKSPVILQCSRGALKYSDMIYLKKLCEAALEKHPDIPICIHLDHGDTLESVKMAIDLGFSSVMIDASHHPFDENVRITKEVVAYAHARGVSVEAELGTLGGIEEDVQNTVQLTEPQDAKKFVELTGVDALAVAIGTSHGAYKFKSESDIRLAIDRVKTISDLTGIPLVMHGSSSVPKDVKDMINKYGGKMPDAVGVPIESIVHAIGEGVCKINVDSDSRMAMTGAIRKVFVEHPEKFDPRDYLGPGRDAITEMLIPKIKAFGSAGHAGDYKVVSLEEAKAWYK
#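 40 nM FBPA preincubated 10 min at RT with compound (up to 57.5 uM final), then substrate plus GAPDH/TPI/NAD/arsenate coupling and diaphorase/resazurin added. Fluorescence read after 20 min at RT, 525/598 nm.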
# MARV entry inh = qHTS for inhibitors of binding or entry into cells for Marburg Virus; Marburg virus pseudotyped entry inhibition, cell reporter; Potency, µM (doses to about 37.8 µM), most hits filed as inhibitors; hit rate 1.8% among 300,000; calls by dose curve; tested in HEK293 cells
# HCV inhibitor = qHTS Assay for Inhibitors of Hepatitis C Virus (HCV) | hit rate 3.4% among 340,000 | Potency, µM (titrated, usually from 41.8 µM), most hits filed as inhibitors | Huh7.5.1 HCVcc-Cre infection, luciferase reporter, 44 h
#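 Luciferase read-out (15 sec integration) after a 15 min room-temperature substrate step quantifies HCVcc-Cre infection. Cells, 1,000 per well, had compound added 4 h post-plating, then virus at ~0.5 moi, and were cultured 44 h.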
# Lassa entry inh = qHTS for Inhibitors of binding or entry into cells for Lassa Virus; hit rate 1.2% among 300,000; Lassa virus pseudotype entry inhibition, cell reporter; Potency, µM (highest dose often 37.9 µM), hits mostly inhibitors; calls by dose curve; tested in HEK293 cells; note: nearly all actives have a fitted effect of over 50% in size
# HCMV antiviral = qHTS Assay for inhibitors of the human cytomegalovirus (HCMV) | activity change, negative = inhibition, % at 57.5 µM | hit rate 4.5% among 410,000 | HFF cells, HCMV-luciferase reporter, 72 h; hits give low values | AID 1259415, 2018; in the data active = activity change below about -60%; inconclusive = no clear call, values can overlap the other calls; inactive = above about -39%
#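 HFF cells seeded 16 h at 37C, treated with compounds, infected with luciferase-reporter HCMV at MOI 1 PFU/cell; luciferase read at 72 h post infection, normalized to buffer-only and Salinomycin controls.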
# Hits are given with their value; 0 = inactive; ? = inconclusive; - = not tested or not shown; + = active, no number; ! = not confirmed by another sample. Shown are actives, neighbours in structure and some others; about 8.3% of the full set was active somewhere. Unless noted, calls come from the whole dose curve; as a rule, active = well fitted curve in the direction sought with a large enough effect; inconclusive = small, poorly fitted or top-dose-only effect, or another doubt; inactive = no such curve, though single readings can be large; an effect the other way counts as inactive or inconclusive.
SMILES,FMDV inh,Giardia FBPA inh,MARV entry inh,HCV inhibitor,Lassa entry inh,HCMV antiviral
CC1CCN(S(=O)(=O)c2ccc3c(c2)N(CC(=O)NCCc2ccc(Cl)cc2)C(=O)CO3)CC1,0,-,?,-,0,0
CN(CC(=O)O)C(=O)[C@H](Cc1ccccc1)NC(=O)[C@@H](CCCN=C(N)N)NC(=O)[C@@H](N)Cc1ccc(O)cc1,-,0,-,-,-,-
Cc1ccc(-n2c(/C=C/c3ccc(Br)s3)nc3ccccc3c2=O)cc1C,0,-,-,-,?,-65
O=S(=O)(c1ccc(SCCOc2cccc(Br)c2)nc1)N1CCCC1,0,-,0,10µM,0,0
COc1ccc(NC(=O)c2oc3ccccc3c2NC(=O)C2CCCO2)cc1OC (centres undefined),0,0,?,?,?,?
N#Cc1cc(S(=O)(=O)c2ccccc2)c(N)[nH]c1=O,0,0,0,0,0,0
CCOC(=O)c1ccc(S(=O)(=O)N2CCC(C(=O)N3CCN(c4ccccc4OC)CC3)CC2)cc1,0,-,0,10µM,0,0
CCCCOC(=O)Cn1c(-c2ccccc2)nc2ccccc2c1=O,0,0,0,0,0,-76
Cn1nnnc1NCc1cccc(Cl)c1,0,0,?,0,0,0
O=C(NCc1cccc(Cl)c1)c1ccc2nc(N3CCOCC3)sc2c1,0,0,-,?,-,-80
COc1ccc(N2CCN(C(=O)c3c(C)oc4ncn(CC(C)C)c(=O)c34)CC2)cc1,0,-,-,-,0,0
CCOC(=O)N1CCC2CC1c1cc(-c3cccc(OC)c3)ccc12 (centres undefined),?,-,-,0,-,0
CN1CCN(c2ccc(C(CC(N)=O)NC(=O)c3ccccc3)cc2[N+](=O)[O-])CC1 (centres undefined),0,0,-,0,-,-62.4
CC(C)(C)C(=O)/C(=C\c1ccc([N+](=O)[O-])cc1)n1cncn1,-,0,-,3.2µM,-,-
COc1ccc(CSc2nnc3n(C)c(=O)c4c5c(sc4n23)CCCC5)cc1,-,0,-,-,-,-
CCn1c2ccccc2c2cc(NC(=O)N3CCOCC3)ccc21,0,0,0,?,0,0
O=C1Cc2c([nH]c3ccc(Br)cc23)-c2ccccc2N1,0,0,?,?,?,-75
Cc1ccc(NC(=O)c2oc3ccccc3c2NC(=O)C2CCCO2)cc1C (centres undefined),0,0,?,?,?,-82
O=C(NCc1ccc(F)cc1)c1cc(S(=O)(=O)N2CCCCC2)ccc1Cl,0,-,-,0,-,-102
CC1=C(C)C(=O)C(N2CCOCC2)=CC1=O,0,1.4µM,0,0,-,-68
COc1ccc(CNC(=O)/C=C/c2ccco2)cc1OC,0,0,0,0,0,-89.0
COc1ccccc1NC(=O)c1ccc(-c2ccc(Br)cc2)o1,0,0,0,8.91µM,?,0
CCOc1ccc(Nc2nc(N)c(C(=O)c3ccccc3Cl)s2)cc1,0,-,-,-,?,-90
O=C(NCc1cccnc1)c1cc(S(=O)(=O)N2CCCCC2)ccc1Cl,0,0,0,0,0,0
CCc1cc(C(=O)NNC(=O)CCl)sc1C,0,0,?,0,?,-64
SMILES,FMDV inh,Giardia FBPA inh,MARV entry inh,HCV inhibitor,Lassa entry inh,HCMV antiviral
CCN(CC)CCN1C(=O)C(=O)/C(=C(/O)c2c(C)[nH]c(C(=O)OC)c2C)[C@@H]1c1cccc(OC)c1,-,-,0,-,-,-
Cc1ccccc1-n1c(/C=C/c2ccc(O)cc2)nc2ccccc2c1=O,0,-,-,-,?,-92
Cc1ccc(C)n1C1C(=O)N(C)c2ccc(F)cc21 (centres undefined),-,-,-,-,-,0
N#Cc1ccccc1Sc1ccccc1C(=O)Nc1ccc2ccccc2c1,0,0,-,?,-,0
Cc1cc2c(cc1Cl)C(c1ccc3c(c1)OCO3)CC(=O)O2 (centres undefined),-,0,-,-,-,-
CCC(=O)Nc1cccc(-n2nnnc2SCC(=O)NCc2ccco2)c1,0,0,0,0,?,0
CCO[C@@H]1c2c(ccc3ccc(=O)oc23)OC(C)(C)[C@@H]1O,0,-,-,0,-,0
CCn1c2ccccc2c2cc(NC(=O)COC(=O)c3ccccc3O)ccc21,0,0,0,11µM,?,0
O=C(NCCN1CCOCC1)c1cnn(-c2ncc3c(n2)-c2ccccc2CC3)c1C1CC1,0,-,-,-,-,-
Cc1ccc(-c2csc(NC(=O)C3=NN(c4ccccc4)C(=O)CC3)n2)cc1,28.2µM,0,?,?,?,0
Cc1ccc(-n2nnnc2SCC(=O)Nc2cccc(NC(=O)c3ccco3)c2)cc1C,0,0,?,7.9µM,0,?
Cc1ccc(C(=O)c2sc(Nc3ccc(F)cc3)nc2N)c(C)c1,0,-,-,-,0,?
O=c1c2ccccc2nc(/C=C/c2ccc(O)cc2)n1-c1ccccc1O,0,0,-,0,-,0
O=C(/C(=C/c1cccnc1)n1ccnc1)c1ccc(Cl)cc1Cl,?,0,-,0,-,0
CC(C)CC(N(C)C)C1(c2ccc(Cl)cc2)CCC1 (centres undefined),?,0,-,3.55µM!,-,?
CC(=O)c1ccccc1OCC(O)CN1CCN(C(c2ccccc2)c2ccccc2)CC1 (centres undefined),0,0,?,10µM,0,0
NC(=O)CC(NC(=O)c1ccccc1)c1ccc(N2CCN(c3ccc(F)cc3)CC2)c([N+](=O)[O-])c1 (centres undefined),0,0,-,11.2µM,-,?
CC(C)(C)C(=O)C(Oc1ccc(Cl)cc1)n1cncn1 (centres undefined),0,0,0,0,0,0
CN1CCN(Cc2cccc(Oc3ccc(Cl)cc3)c2)CC1,-,0,?,?,0,-61
O=C(NN=C(Cc1ccccc1)Cc1ccccc1)c1ccccc1O,0,?,?,0,0,0
Cc1ccc(-c2ccc(=O)n(CC(=O)NCCc3ccccc3)n2)cc1,0,-,-,-,0,0
O=C1Nc2ccccc2/C1=C\c1cccn1-c1ccc(OC(F)(F)F)cc1,?,0,0,0.562µM,0,0
CCOc1cc(/C=N\Nc2nc(Nc3ccccc3)nc(N3CCOCC3)n2)ccc1OC(=O)c1ccco1,0,0,3.26µM,?,?,0
CCCC[C@@H](C)/C=C(C)/C=C(\C)C(=O)NC1=C[C@@](O)(/C=C/C=C/C=C/C(=O)NC2=C(O)CCC2=O)[C@@H]2O[C@@H]2C1=O,-,0,-,-,-,-
Cc1ccc(C(CNC(=O)Nc2ccc(Cl)cc2)N2CCN(C)CC2)cc1 (centres undefined),0,0,?,13µM,?,0
SMILES,FMDV inh,Giardia FBPA inh,MARV entry inh,HCV inhibitor,Lassa entry inh,HCMV antiviral
O=C1C[C@@H](c2ccccc2Cl)N1S(=O)(=O)c1ccccc1[N+](=O)[O-],-,0,-,-,-,-
COC(=O)C1=C(C)N(CC#C[Si](C)(C)C)C(=O)N(C(C)=O)C1c1ccccc1 (centres undefined),-,-,0,-,-,-
CCOC(=O)C1C(c2ccc(C(=O)O)cc2)NC(=O)NC1(O)C(F)(F)F (centres undefined),0,0,0,0,0,-71.8
Cc1cccc(-n2ncc3c2CCCC3NC(=O)c2cccs2)c1C (centres undefined),?,-,-,-,-,-75
CO[C@H](C1CCCCC1)[C@H](C)/C=C/CC(=O)OCCCc1ccccc1,-,-,0,-,-,-
COc1ccccc1NC(=O)c1ccc(-c2ccccc2[N+](=O)[O-])o1,0,0,?,11.2µM,-,0
